NIH3T3 tox: kills NIH 3T3 cells. NIH 3T3 viability, CellTiter-Glo ATP luminescence, 48-72 h. Potency, µM (doses to about 96.7 µM), most hits filed as inhibitors. 94,000 tested, 4.3% active. AID 1345082; also: nearly all actives have a fitted effect of over 55% in size
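Cytotoxicity is measured as loss of cellular ATP: NIH 3T3 cells (400/well) are exposed to compound for 48 or 72 hr at 37 °C, then CellTiter-Glo luminescence is imaged after 10 min at room temperature.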
HEK293 tox: kills HEK 293 cells; 94,000 tested, 6.6% active; Potency, µM (top dose mostly 115 µM), usual class: inhibitors; HEK 293 viability, ATP luminescence (CellTiter-Glo), 48-72 h; AID 1345083; also: nearly all actives have a fitted effect of over 60% in size
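HEK 293 cells seeded at 250 cells/well were exposed to compound for 48 or 72 hr at 37 degree Celsius. Viability taken as ATP content by CellTiter-Glo luminescence.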
Luciferase inh: Photinus pyralis luciferase inhibition; P08659; purified P. pyralis luciferase, luminescence, biochemical; Potency, µM (doses to about 115 µM), most hits filed as inhibitors; 76,000 tested, 2.5% active; AID 1347043; also: nearly all actives have a fitted effect of over 65% in size
Target sequence (P08659 whole entry, looked up): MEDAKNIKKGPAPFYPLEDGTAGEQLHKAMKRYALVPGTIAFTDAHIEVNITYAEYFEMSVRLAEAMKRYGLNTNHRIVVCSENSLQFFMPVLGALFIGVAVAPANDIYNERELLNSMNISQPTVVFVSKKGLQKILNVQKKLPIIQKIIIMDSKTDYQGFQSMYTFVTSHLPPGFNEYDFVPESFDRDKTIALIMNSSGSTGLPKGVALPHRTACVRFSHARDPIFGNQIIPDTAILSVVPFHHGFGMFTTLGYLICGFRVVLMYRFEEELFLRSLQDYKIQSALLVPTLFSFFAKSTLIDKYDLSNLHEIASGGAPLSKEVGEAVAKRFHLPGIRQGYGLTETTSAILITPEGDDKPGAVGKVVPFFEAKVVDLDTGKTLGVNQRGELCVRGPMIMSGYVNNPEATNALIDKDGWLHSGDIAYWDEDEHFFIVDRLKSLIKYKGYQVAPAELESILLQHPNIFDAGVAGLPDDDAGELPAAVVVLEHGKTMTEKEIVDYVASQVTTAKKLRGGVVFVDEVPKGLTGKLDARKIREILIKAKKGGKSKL
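Luminescence read by CCD imager after adding enzyme (10nM final) to wells holding compound, titrated in qHTS. Substrates 10uM each D-luciferin and ATP; buffer 50mM Tris acetate pH 7.5, 10mM Mg acetate, Tween-20, BSA.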
NPR1 antag: blocks ANP-stimulated signaling of human Npr1 receptor | P16066 | HEK293 hNpr1 GloSensor cGMP, ANP-stimulated luminescence | Potency, µM (highest dose often 46.3 µM), most hits filed as inhibitors | 76,000 tested, 1.6% active; calls by dose curve; also: nearly all actives have a fitted effect of over 60% in size
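HEK293 cells stably expressing human Npr1 and cGMP GloSensor pGS-40F, loaded 2 h with 2% GloSensor reagent, given compound 30 min at room temperature. Luminescence read before and 20 min after 0.1 nM hNppA.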
GPT2 inh: GPT2 alanine aminotransferase inhibition; Q8TD30; Recombinant GPT2, coupled pyruvate oxidase/HRP Amplex Red fluorescence; Potency, µM (highest dose often 57.7 µM), actives largely listed as inhibitors; 100,000 tested, 0.25% active; also: nearly all actives have a fitted effect of over 60% in size
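Inhibition is scored from Amplex Red fluorescence generated when pyruvate oxidase and HRP act on pyruvate released by GPT2. Reactions contain 10ng/uL enzyme, 250uM a-KG and 2mM L-alanine and run 30 min at room temperature.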
A number is an active result; ! = a repeat was not active; [ ] = another dose, or the depositor's remark. The list is not random: actives were taken first. Their share in the collection is about 10%. Unless noted, calls follow the shape of the dose curve; as a rule, active = well fitted curve in the direction sought with a large enough effect; inconclusive = small, poorly fitted or top-dose-only effect, or another doubt; inactive = no such curve, though single readings can be large; an effect the other way counts as inactive or inconclusive.

Results for CC(C)(C)OC(=O)N1CC(Nc2ccc(O)cc2)C1 ?
NIH3T3 tox: 28µM!; HEK293 tox: 45µM; GPT2 inh: inactive

How did COc1ccccc1-c1ccc2c(C(=O)N(C)C)nn(C)c2n1 do in these assays?
NIH3T3 tox: inactive; HEK293 tox: inactive; GPT2 inh: inactive

How did COc1ccccc1-c1cccc(CN2CCC(NC(=O)c3ccccc3C)CC2)c1 do in these assays?
NIH3T3 tox: inconclusive; HEK293 tox: 44.7µM

What do the screens show for `CCCNC(=O)NC[C@@H]1C=C(C)[C@H](Cc2nc3ccc(OC)cc3[nH]2)C[C@H]1C(C)C`?
NIH3T3 tox: 40µM; HEK293 tox: inconclusive; Luciferase inh: inactive; NPR1 antag: inconclusive; GPT2 inh: inactive

What do the screens show for `COc1ccc(Cn2nc(-c3ccccc3)nc2C2CCC(=O)NC2)cc1` (configuration not stated)?
NIH3T3 tox: inactive; HEK293 tox: inconclusive; Luciferase inh: 35µM; NPR1 antag: inactive; GPT2 inh: inactive

Results for COC(=O)c1ccc2nc(CO[C@H]3CN(Cc4ccc(C(F)(F)F)cc4)C[C@H]3F)[nH]c2c1 ?
NIH3T3 tox: inconclusive; HEK293 tox: 50µM; Luciferase inh: inactive; NPR1 antag: inconclusive; GPT2 inh: inactive

Results for COc1ccc(NC(=O)c2cc(-c3ccc[nH]3)n[nH]2)cc1F ?
NIH3T3 tox: inactive; HEK293 tox: inactive; Luciferase inh: 16µM; NPR1 antag: inactive; GPT2 inh: inactive

Results for O=C(Cc1ccc(F)cc1)NC1CN(c2ccnc3ccnn23)C1 ?
NIH3T3 tox: inactive; HEK293 tox: inactive; GPT2 inh: inactive

What do the screens show for `Cc1ccc(-c2cc(-c3cccnc3)c3cncn3c2)cn1`?
NIH3T3 tox: 40µM; HEK293 tox: inconclusive; Luciferase inh: inactive; NPR1 antag: inactive; GPT2 inh: inconclusive

Results for CN(C)c1cccc(C(=O)NC2CCN(c3cc(-c4cccs4)[nH]n3)C2)c1 (configuration not stated) ?
NIH3T3 tox: inconclusive; HEK293 tox: inconclusive; Luciferase inh: 32µM; NPR1 antag: inactive; GPT2 inh: inconclusive

How did COc1ccc(NC(=O)N2CCCCCC2c2nc(C)no2)cc1 (configuration not stated) do in these assays?
NIH3T3 tox: inactive; HEK293 tox: inactive; GPT2 inh: inactive

Results for CCOc1ccc(C(=O)N2CCC[C@H]2c2nc(-c3ccccc3)no2)cc1 ?
NIH3T3 tox: inconclusive; HEK293 tox: inactive; Luciferase inh: inactive; NPR1 antag: inactive; GPT2 inh: inactive

How did Cc1cccc(NC(=O)Nc2ccc(C)n(CC(=O)N(C)C)c2=O)c1 do in these assays?
NIH3T3 tox: inactive; HEK293 tox: inactive; Luciferase inh: inconclusive; NPR1 antag: inactive; GPT2 inh: inactive

Results for O=C(C1COc2ccccc2C1)N1CCC(n2c(=O)[nH]c3ccccc32)CC1 (configuration not stated) ?
NIH3T3 tox: inconclusive; HEK293 tox: 22µM; Luciferase inh: inactive; NPR1 antag: inconclusive; GPT2 inh: inactive[11.5 µM]

How did Cc1cnc(-c2cccnc2)n1CC1CCN(C(=O)C2CCC2)C1 (configuration not stated) do in these assays?
NIH3T3 tox: inactive; HEK293 tox: inactive; GPT2 inh: inactive

Results for COCc1ccc2c(c1)c(OC(C)(C)C(=O)N1CC(O)C1)nn2Cc1ccccc1 ?
NIH3T3 tox: 100µM; HEK293 tox: inconclusive; Luciferase inh: inactive; NPR1 antag: inactive; GPT2 inh: inactive

Results for COc1ccc(N2Cc3c(ncnc3N3CCC(O)CC3)N(C)CC2=O)cc1 ?
NIH3T3 tox: inactive; HEK293 tox: inactive; Luciferase inh: inactive; NPR1 antag: inactive; GPT2 inh: inactive

Results for CC1(C(=O)NCc2cccnc2)CCc2cnc(Nc3ccccc3)nc21 (configuration not stated) ?
NIH3T3 tox: 25.1µM; HEK293 tox: 89.1µM; Luciferase inh: inactive; NPR1 antag: inactive; GPT2 inh: inactive

How did COc1cccc(Nc2cccc(CN3CCC(C)(NC(C)=O)C3)c2)c1 (configuration not stated) do in these assays?
NIH3T3 tox: inconclusive; HEK293 tox: inconclusive; Luciferase inh: 50µM; NPR1 antag: inactive; GPT2 inh: inactive

What do the screens show for `CC(=O)N1CCC(c2nnc3n2C(C(=O)NCCc2ccc(Cl)cc2)CC3)CC1` (configuration not stated)?
NIH3T3 tox: inactive; HEK293 tox: inactive; GPT2 inh: inactive

What do the screens show for `CC(=O)NC1CCCN(c2ccc3nnc(C4CC4)n3n2)C1` (configuration not stated)?
NIH3T3 tox: inactive; HEK293 tox: inactive

How did c1cc(Cn2ccc3c(N4CCOCC4)nc(-c4cn[nH]c4)cc32)ccn1 do in these assays?
NIH3T3 tox: inconclusive; HEK293 tox: inactive; Luciferase inh: inactive; NPR1 antag: inactive; GPT2 inh: inactive
